Reference: PubChem BioAssay
Values joined by “and” are separate entries in the source; they are usually repeats but may differ in a detail not shown here. Equal values may be shown once. Active and inactive are the calls of the source.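 How the source made its calls, unless noted: active means compounds whose cell count with miR-34 switched on is under 0.7 times the count with it off; inactive means the rest.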

Columns and labels:
[1] = EMT-state selective cytotoxicity in co-culture – imaging, PC-3E GFP, TEM4-18 mCherry, primary screen (AID 1345086;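 active means compounds killing one labelled cell type while sparing the other, by normalised counts and ratio limits, not self-fluorescent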;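 on all read-outs here: cells exposed to compound for 72 h before imaging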;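 on red/green cell ratio (normalised): normalised mesenchymal count divided by normalised epithelial count so high means epithelial killing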); details: PC-3E GFP / TEM4-18 mCherry co-culture, imaging cell counts, at 1 µM; for red/green cell ratio (normalised): actives lie on both sides, counts scaled to control wells, 1 = unselective
[2] = viability loss with induced miR-34 in A549 – imaging, A549 dox-inducible miR-34, nuclei and caspase counts, primary screen (AID 1347080); details: A549 miR-34 inducible, Hoechst nuclei count, 48 h
[3] = P. berghei load reduction in hepatocytes – cell-based, HepG2, luciferase luminescence, HepG2 viability, primary screen (AID 624349; in the data active means parasite load remaining mostly below about 12%, no sharp cut-off; inactive means mostly above about 10%;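 further: 100% = mean of DMSO negative control wells on the same plate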); details: P. berghei liver stage in HepG2, luciferase luminescence, concentration not given here; parasite load remaining: stronger effect = lower value; viability: measured here: HepG2 viability without parasites
[4] = MELAS cybrid and Rieske KO viability enhancers – cell-based, MELAS cybrids, Rieske KO mouse fibroblasts, CellTiter-Glo, primary screen (AID 1508586;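 active means mean z-score across replicates of 1.96 or higher in either the MELAS or the Rieske mutant cell line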;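 further: z relative to plate mean and SD of compound and empty wells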); details: low glucose
[5] = biological target: NAD(+) hydrolase SARM1 (Homo sapiens) (UniProt Q6SZW1); assay: blocking NAD cleavage by SARM1 SAM-TIR – cell lysate, NAD-Glo luminescence (AID 1508614;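 active means compound whose remaining NAD level is above about 45 nM, limit read from the data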); details: SAM-TIR HEK293T lysate NADase, at 1 µM, stronger effect = higher value
[6] = biological target: Mitogen-activated protein kinase 7 (Homo sapiens) (UniProt Q13164); assay: Gal4-ERK5 driven luciferase induction – cell-based, HTS, primary screen (AID 1508626;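 active means luciferase signal above three times the same-plate solvent-only control wells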;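 further: luciferase driven by Gal4-ERK5 fusion binding five Gal4 sites before minimal TATA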); details: HeLa Gal4-ERK5 transactivation, 18 h, at 5 µM, stronger effect = higher value
[7] = galactose survival enhancers in mitochondrial complex I cybrids – cell-based, galactose medium, ATP luminescence, primary screen (AID 1645843;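 active means z-score of at least 1.8 in each of two replicates, scored against plate mean and spread of sample wells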;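 further: positive z means more ATP and so rescue of galactose-driven cybrid death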); details: complex I mutant cybrid cells, 72 h, stronger effect = higher value
[8] = compounds altering circadian rhythm period length – cell-based, LOPAC library, luminescence reporter (AID 2774; call rule not given here;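 further: values are relative to mean of DMSO wells on each plate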); details: circadian reporter cells, at 7 µM, actives lie on both sides
[9] = system: Hepatitis C virus NS3 helicase; assay: blockers of NS3h binding to ssDNA – biochemical, fluorescence polarization, LOPAC1280 library, primary screen (AID 687035; in the data active means inhibition above about 37%); details: Purified HCV NS3 helicase, Cy5-dT15 ssDNA binding fluorescence polarization; stronger effect = higher value; concentration not given here
[10] = compounds altering Cy5-DNA-NS3h complex signal – biochemical, LOPAC1280, artefact control for HCV NS3 helicase inhibitor project (AID 687037; call rule not given here); details: Cy5-DNA-NS3h complex fluorescence interference counterscreen
[11] = blockers of cellular phospholipid synthesis – cell-based, LOPAC library, screen 4, primary screen (AID 1347384; call rule not given here); details: animal cells, phospholipid biosynthesis inhibition screen; at 10 µM
[12] = measured here: epithelial PC-3E GFP cell survival
[13] = measured here: mesenchymal TEM4-18 mCherry cell survival
[14] = stronger effect = lower value, cell number ratio, induced over uninduced
[15] = measured here: relative caspase fold change +Dox/-Dox
[16] = measured here: total cells with miR-34 induction, stronger effect = lower value
[17] = measured here: total cells without miR-34 induction
[18] = MELAS cybrid survival, CellTiter-Glo 48 h, stronger effect = higher value
[19] = Rieske KO mouse fibroblast survival, CellTiter-Glo 72 h

Mitogen-activated protein kinase 7 (Homo sapiens), sequence (Q13164 whole entry, looked up, the tested form may be a part): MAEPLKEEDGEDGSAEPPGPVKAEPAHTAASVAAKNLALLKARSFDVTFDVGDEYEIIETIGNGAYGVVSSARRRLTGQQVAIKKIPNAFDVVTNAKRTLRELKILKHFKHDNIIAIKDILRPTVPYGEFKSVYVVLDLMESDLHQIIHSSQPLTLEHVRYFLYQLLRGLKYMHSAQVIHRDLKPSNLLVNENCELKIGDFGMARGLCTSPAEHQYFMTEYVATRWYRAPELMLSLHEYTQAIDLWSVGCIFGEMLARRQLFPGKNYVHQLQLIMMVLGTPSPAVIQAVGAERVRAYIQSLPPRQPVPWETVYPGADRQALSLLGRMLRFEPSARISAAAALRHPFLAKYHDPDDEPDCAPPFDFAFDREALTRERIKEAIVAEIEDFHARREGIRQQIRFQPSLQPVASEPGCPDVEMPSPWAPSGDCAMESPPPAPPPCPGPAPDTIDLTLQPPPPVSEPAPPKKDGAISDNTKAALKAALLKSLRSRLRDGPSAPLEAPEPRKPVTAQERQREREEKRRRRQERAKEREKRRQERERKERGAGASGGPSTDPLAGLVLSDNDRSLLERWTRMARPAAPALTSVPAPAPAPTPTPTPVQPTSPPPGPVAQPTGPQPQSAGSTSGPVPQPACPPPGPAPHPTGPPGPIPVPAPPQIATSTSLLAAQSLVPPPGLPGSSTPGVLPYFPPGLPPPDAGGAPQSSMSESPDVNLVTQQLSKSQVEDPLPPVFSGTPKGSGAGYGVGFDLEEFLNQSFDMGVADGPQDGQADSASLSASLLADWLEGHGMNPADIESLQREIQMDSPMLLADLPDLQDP
NAD(+) hydrolase SARM1 (Homo sapiens), sequence (Q6SZW1 whole entry, looked up, the tested form may be a part): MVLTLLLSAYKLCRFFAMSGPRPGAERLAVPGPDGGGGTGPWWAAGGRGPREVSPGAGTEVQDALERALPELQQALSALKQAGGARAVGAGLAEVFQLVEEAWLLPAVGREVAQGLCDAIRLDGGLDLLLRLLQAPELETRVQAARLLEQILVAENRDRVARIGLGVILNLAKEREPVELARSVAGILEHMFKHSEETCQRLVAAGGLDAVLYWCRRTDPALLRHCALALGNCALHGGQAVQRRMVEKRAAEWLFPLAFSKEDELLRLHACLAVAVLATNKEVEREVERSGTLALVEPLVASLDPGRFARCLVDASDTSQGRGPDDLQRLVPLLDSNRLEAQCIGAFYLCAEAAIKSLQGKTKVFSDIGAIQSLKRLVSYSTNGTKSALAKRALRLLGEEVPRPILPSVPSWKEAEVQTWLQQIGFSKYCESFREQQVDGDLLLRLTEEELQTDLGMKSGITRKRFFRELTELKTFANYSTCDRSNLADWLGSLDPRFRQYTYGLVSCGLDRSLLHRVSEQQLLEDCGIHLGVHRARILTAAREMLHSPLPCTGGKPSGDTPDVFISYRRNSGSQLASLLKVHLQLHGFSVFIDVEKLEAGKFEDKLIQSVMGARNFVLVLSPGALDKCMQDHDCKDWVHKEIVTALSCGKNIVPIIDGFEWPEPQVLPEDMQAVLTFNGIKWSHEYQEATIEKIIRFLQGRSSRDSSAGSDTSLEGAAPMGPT

Structure (SMILES)	red/green cell ratio (normalised) [1]	normalised cell number [1, 12]	normalised cell number [1, 13]	fold change [2, 14]	fold change [2, 15]	cell count [2, 16]	cell count [2, 17]	parasite load remaining [3]	viability [3]	z-score [4, 18]	z-score [4, 19]	remaining NAD [5]	luciferase signal [6]	z-score [7]	period change [8]	inhibition [9]	fluorescence ratio (interference) [10]	outcome [11]
CC12CCC3c4ccc(O)cc4CCC3C1C[C@H](O)[C@@H]2O (stereo partly specified)	0.97 (inactive)	0.91	0.89	0.999 (inactive)	0.736	8330	8350	–	–	–	–	–	–	–	–	–	–	–
CC1(C)S[C@@H]2[C@H](NC(=O)COc3ccccc3)C(=O)N2[C@H]1C(=O)O	1.2 (inactive)	0.81	0.98	0.943 (inactive) and 0.879 (inactive)	0.921 and 0.998	11800 and 10100	12500 and 11500	89.7% (inactive) and 64.4% (inactive) and 28.3% (inactive)	71.1% and 91.3% and 70.5%	0.0944 (inactive)	0.173	10 nM (inactive)	64 AU (inactive)	0.895 (inactive)	–	–	–	–
CCCCC[C@H](CC(=O)NO)C(=O)N[C@H](C(=O)N1CCC[C@H]1CO)C(C)C	0.91 (inactive)	1.02	0.93	2.17 (inactive)	1.05	6800	3130	–	–	–	–	–	192 AU (inactive)	2.42 (inactive)	-0.03 h (inactive)	0% (inactive)	1.1 (inactive)	inactive
CC1(C)C2CCC1(CS(=O)(=O)O)C(=O)/C2=C\c1ccc(/C=C2\C(=O)C3(CS(=O)(=O)O)CCC2C3(C)C)cc1	0.78 (inactive)	1.44	1.12	0.905 (inactive)	1.03	8090	8940	–	–	–	–	–	–	–	–	–	–	–
CC(C)OC(=O)CCC/C=C\C[C@@H]1[C@@H](/C=C/C(O)COc2cccc(C(F)(F)F)c2)[C@H](O)C[C@@H]1O (stereo partly specified)	0.87 (inactive)	1.24	1.08	0.865 (inactive)	1.12	8710	10100	–	–	–	–	–	–	–	–	–	–	–
O=[N+]([O-])O[C@@H]1CO[C@H]2[C@@H]1OC[C@@H]2O	1.19 (inactive)	1.15	1.37	0.933 (inactive)	3.92	12300	13200	73.3% (inactive)	93.9%	-0.228 (inactive)	0.0347	12 nM (inactive)	52 AU (inactive)	–	–	–	–	–
c1ccc(C2CN3CCSC3=N2)cc1 (stereo unspecified)	1.29 (inactive) and 1 (inactive)	0.85 and 1.04	1.1 and 1.05	0.894 (inactive) and 0.914 (inactive) and 0.823 (inactive)	2.54 and 0.996 and 1.2	8980 and 9120 and 8770	10000 and 9980 and 10700	183% (inactive) and 71.5% (inactive)	108% and 76.2%	0.49 (inactive)	0.36	10 nM (inactive)	–	0.64 (inactive)	0.075 h (inactive)	-2% (inactive)	1 (inactive)	inactive
CN(C)CC(c1ccc(O)cc1)C1(O)CCCCC1 (stereo unspecified)	1 (inactive)	0.79	0.79	0.982 (inactive) and 0.891 (inactive) and 0.889 (inactive)	0.639 and 1.05 and 1.37	9600 and 8680	9780 and 9740 and 9750	–	–	-0.237 (inactive) and -0.203 (inactive)	-0.123 and -0.139	10 nM (inactive)	–	–	–	–	–	–
CC1=CC(=O)NS(=O)(=O)O1	1.16 (inactive)	0.89	1.03	0.852 (inactive) and 0.934 (inactive)	0.799 and 0.672	7390 and 8400	8680 and 8990	–	–	-0.393 (inactive)	-0.0842	10 nM (inactive)	–	–	–	–	–	–
O=c1[nH]c(=O)n([C@H]2C[C@H](O)C(CO)O2)cc1I (stereo partly specified)	0.98 (inactive)	1.09	1.07	1.01 (inactive)	0.724	7950	7880	–	–	–	–	–	–	–	–	–	–	–
CN1CCN(C(c2ccccc2)c2ccc(Cl)cc2)CC1 (stereo unspecified)	1.15 (inactive)	1.09	1.26	0.825 (inactive) and 0.923 (inactive)	1.22 and 0.572	7440 and 10400	9010 and 11300	76% (inactive) and 58.1% (inactive)	93.1% and 88.3%	0.513 (inactive)	1.23	10 nM (inactive)	100 AU (inactive)	–	–	–	–	–
Cc1cc(-n2c(=O)[nH]c(=O)n(C)c2=O)ccc1Oc1ccc(SC(F)(F)F)cc1	0.98 (inactive)	1.07	1.05	0.875 (inactive) and 0.912 (inactive)	1.01 and 1.07	7860 and 10300	8980 and 11300	24.3% (inactive)	72%	-0.0992 (inactive) and -0.247 (inactive) and 0.135 (inactive)	-0.203 and -0.144 and -0.234	10 nM (inactive)	136 AU (inactive)	0.65 (inactive)	–	–	–	–
O=C(O)C1=CC(=C(c2ccc(O)c(C(=O)O)c2)c2ccc(O)c(C(=O)O)c2)C=CC1=O	1.1 (inactive)	1.19	1.31	1.06 (inactive)	1.49	8760	8290	–	–	–	–	–	12 AU (inactive)	5.43 (active)	-0.145 h (inactive)	96% (active)	1 (inactive)	inactive
CCC(NC(C)C)C(O)c1ccc(O)c(O)c1 (stereo unspecified)	1.04 (inactive)	0.9	0.93	1.08 (inactive) and 0.894 (inactive) and 0.889 (inactive)	0.697 and 1.09 and 4.01	10800 and 8990 and 12000	9990 and 10100 and 13500	55.9% (inactive) and 47.9% (inactive)	94.3% and 104%	-0.772 (inactive)	-0.513	10 nM (inactive)	212 AU (inactive)	-1.29 (inactive)	0.18 h (inactive)	-1% (inactive)	0.9 (inactive)	inactive
O=C(O)c1ccccc1Nc1ccccc1	0.96 (inactive)	1.09	1.05	1.06 (inactive) and 0.981 (inactive)	2.67 and 0.812	10300 and 5440	9720 and 5550	–	–	–	–	–	24 AU (inactive)	2.06 (active)	-0.04 h (inactive)	0% (inactive)	0.9 (inactive)	inactive
